Data on 40 compounds can be found in PubChem BioAssay (Tox21).

Results filed as inconclusive are left out. Unmarked numbers belong to inactive results. The source made the active and inactive calls. The call rests on the fitted dose curve; in most records, active means well fitted curve in the direction sought with a large enough effect in the repeat runs; inconclusive means weak or mixed curves; inactive means no such curve, though single readings can be large; an effect the other way counts as inactive or inconclusive.
Further: nearly all actives have a fitted effect of over 50% in size.
On the % scale 0 is the no-effect control and ±100 the full control effect; potency means the concentration at half of the fitted maximal effect.

A short description of the first experiment: qHTS RealTime-Glo MT Cell Viability Assay in HepG2 cells - 24 hour (AID 1224867). As to conditions: RealTime-Glo luminescence; series mostly up to 76.8 µM; activity change, negative = cytotoxicity: at the top concentration. The method in brief:
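qHTS, HepG2, 600 cells/well, RealTime-Glo (NanoLuc + prosubstrate) added with cells; 5 h preincubation; DMSO compound addition; 37 C; luminescence at 0/8/16/24/32/40 h.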
In general terms: Quantitative high-throughput screening tests each substance at several concentrations.
In the case of `Cc1ccc(Cl)c(Nc2ccccc2C(=O)O)c1Cl`, the “activity change, negative = cytotoxicity” value is 0.548% [at 35.3 µM].

For the compound `C=C(C)C(=O)OCCOCCOC(=O)C(=C)C`, the “activity change, negative = cytotoxicity” value is -1.09%.

Take `CC(C)(c1ccccc1)c1ccccc1`: the “activity change, negative = cytotoxicity” value was 1.09%.

In the case of `c1ccc(C[n+]2cccc3ccccc32)cc1`, the “activity change, negative = cytotoxicity” value was -6.2%.

As to `CCC1CO1` (stereo not given), the “activity change, negative = cytotoxicity” value was -2.68%.

`Cc1cscn1`: the “activity change, negative = cytotoxicity” value was 3.64%.

Take `CC1(C)S[C@@H]2[C@H](NC(=O)C(c3ccccc3)S(=O)(=O)O)C(=O)N2[C@H]1C(=O)O` (stereo not given in full): the “activity change, negative = cytotoxicity” value was 1.69% [at 35.3 µM].

Turning to `CC1(C)[C@@H](OC(=O)CCC(=O)O)CC[C@]2(C)[C@H]3C(=O)C=C4[C@@H]5C[C@@](C)(C(=O)O)CC[C@]5(C)CC[C@@]4(C)[C@]3(C)CC[C@@H]12`, the “activity change, negative = cytotoxicity” value is 2.08% [at 35.3 µM].

In the case of `CC(=O)Oc1ccc([N+](=O)[O-])cc1CCl`, the “activity change, negative = cytotoxicity” value is -11.4%.

For `CCCCCCCCCCCCCCN(CCO)CCO`, the Potency is 21.9 µM (active).

As for `O=C(/C=C/c1ccc(O)c(O)c1)O[C@@H]1C[C@@](OC(=O)/C=C/c2ccc(O)c(O)c2)(C(=O)O)C[C@@H](O)[C@@H]1O`, the “activity change, negative = cytotoxicity” value was 2.67% [at 35.3 µM].

As to `O[C@@H]1CO[C@H]2[C@@H]1OC[C@@H]2O`, the “activity change, negative = cytotoxicity” value is 0.263% [at 35.3 µM].

Turning to `O=c1[nH]ncc2ccccc12`, the “activity change, negative = cytotoxicity” value was 1%.

`O=C(CCCN1CC=C(n2c(=O)[nH]c3ccccc32)CC1)c1ccc(F)cc1`: the “activity change, negative = cytotoxicity” value is -9.1% [at 35.3 µM].

As for `C=C/C(C)=C/C/C=C(\C)CCC=C(C)C`, the “activity change, negative = cytotoxicity” value is -3.66%.

Consider `CCOC(=O)c1ccc(C#Cc2ccc3c(c2)C(C)(C)CCS3)nc1`, for which the “activity change, negative = cytotoxicity” value was -18.3% [at 35.3 µM].

In the case of `CCCCCCCCN`, the “activity change, negative = cytotoxicity” value was -0.424%.

On to `CC1CC(C)C(=O)C1=O` (stereo not given), for which the “activity change, negative = cytotoxicity” value is 0.231%.

As to `COC(=O)CCS`, the “activity change, negative = cytotoxicity” value was 1.19%.

Turning to `Cc1ccc2c(Br)cc(Br)c(O)c2n1`, the “activity change, negative = cytotoxicity” value was 2.22% [at 35.3 µM].

Regarding `CCC(OCCCOC)OC(C)=O` (stereo not given), the “activity change, negative = cytotoxicity” value is -0.691%.

In the case of `CO[C@]1(NC(=O)CSC(F)F)C(=O)N2C(C(=O)O)=C(CSc3nnnn3CCO)CO[C@H]21`, the “activity change, negative = cytotoxicity” value is 2.41% [at 35.3 µM].

Take `CCCCCCC(C)(C)C(=O)O`: the “activity change, negative = cytotoxicity” value is 0.679%.

As to `O=C1CCCCCCCCCCOCCCCO1`, the “activity change, negative = cytotoxicity” value was -3.36%.

In the case of `CCn1cc(C(=O)O)c(=O)c2cc(F)c(N3CCNCC3)cc21`, the “activity change, negative = cytotoxicity” value was 0.12% [at 35.3 µM].

Take `CCOc1ccccc1O[C@H](c1ccccc1)[C@H]1CNCCO1`: the “activity change, negative = cytotoxicity” value was -0.725% [at 35.3 µM].

On to `Cc1[nH]cnc1CN1CCc2c(c3ccccc3n2C)C1=O`, for which the “activity change, negative = cytotoxicity” value is -14.1% [at 35.3 µM].

As to `CCCCCCCC/C=C\CCCCCCCCCCCC(=O)O`, the “activity change, negative = cytotoxicity” value is 2.26%.

On to `Oc1cc2c(cc1O)[C@H]1c3ccc(O)c(O)c3OC[C@@]1(O)C2`, for which the Potency is 49.6 µM (active).

In the case of `O=C(OC(=O)c1ccccc1)c1ccccc1`, the “activity change, negative = cytotoxicity” value is 1.5%.

Consider `Brc1cc(Br)c(Oc2cc(Br)c(Br)cc2Br)cc1Br`, for which the “activity change, negative = cytotoxicity” value was -0.377% [at 35.3 µM].

Take `CCN(CC)CCNC(=O)COc1ccc(OC)cc1`: the “activity change, negative = cytotoxicity” value is 4.58% [at 35.3 µM].

On to `NNC(=O)CP(=O)(c1ccccc1)c1ccccc1`, for which the “activity change, negative = cytotoxicity” value was -3.26% [at 35.3 µM].

As for `C=C(C)CCCC(C)CCO` (stereo not given), the “activity change, negative = cytotoxicity” value was 1.85%.

For the compound `O=C(O)CCC(=O)C(=O)O`, the “activity change, negative = cytotoxicity” value is 0.62%.

Consider `CC(C)=CCC1C(=O)N(c2ccccc2)N(c2ccccc2)C1=O`, for which the “activity change, negative = cytotoxicity” value was 2.6% [at 35.3 µM].

Regarding `COC(=O)CS`, the “activity change, negative = cytotoxicity” value was -0.104%.

With `CC(=O)OCC[N+](C)(C)C`, the “activity change, negative = cytotoxicity” value is 2.05% [at 35.3 µM].

For `NCCNCCO`, the “activity change, negative = cytotoxicity” value was -1.31%.

Another experiment is described as follows: qHTS RealTime-Glo MT Cell Viability Assay in HEK293 cells - 32 hour (AID 1224868). On activity change, negative = cytotoxic: top concentration of the series differs between compounds. As to conditions: RealTime-Glo luminescence; series mostly up to 76.8 µM; activity change, negative = cytotoxic: at the top concentration. The method in brief: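 Assay medium contained NanoLuc luciferase plus cell-permeant prosubstrate, added with HEK293 cells at 600 cells/well. After 5 h at 37 C/5% CO2 compounds were added; plates stayed at 37 C for 40 h with serial luminescence reads.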
Turning to `Cc1ccc(Cl)c(Nc2ccccc2C(=O)O)c1Cl`, the “activity change, negative = cytotoxic” value is 0.372% [at 35.3 µM].

Turning to `C=C(C)C(=O)OCCOCCOC(=O)C(=C)C`, the “activity change, negative = cytotoxic” value is 6.07%.

As to `CC(C)(c1ccccc1)c1ccccc1`, the “activity change, negative = cytotoxic” value is -13.5%.

For `c1ccc(C[n+]2cccc3ccccc32)cc1`, the “activity change, negative = cytotoxic” value is -29.6%.

Consider `CCC1CO1` (stereo not given), for which the “activity change, negative = cytotoxic” value was 5.62%.

Turning to `Cc1cscn1`, the “activity change, negative = cytotoxic” value is 17.3%.

`CC1(C)S[C@@H]2[C@H](NC(=O)C(c3ccccc3)S(=O)(=O)O)C(=O)N2[C@H]1C(=O)O` (stereo not given in full): the “activity change, negative = cytotoxic” value is 1.37% [at 35.3 µM].

Turning to `CC1(C)[C@@H](OC(=O)CCC(=O)O)CC[C@]2(C)[C@H]3C(=O)C=C4[C@@H]5C[C@@](C)(C(=O)O)CC[C@]5(C)CC[C@@]4(C)[C@]3(C)CC[C@@H]12`, the “activity change, negative = cytotoxic” value was 10.1% [at 35.3 µM].

Take `CC(=O)Oc1ccc([N+](=O)[O-])cc1CCl`: the Potency was 3.89 µM (active).

With `CCCCCCCCCCCCCCN(CCO)CCO`, the Potency is 21.9 µM (active).

For `O=C(/C=C/c1ccc(O)c(O)c1)O[C@@H]1C[C@@](OC(=O)/C=C/c2ccc(O)c(O)c2)(C(=O)O)C[C@@H](O)[C@@H]1O`, the “activity change, negative = cytotoxic” value was 6.28% [at 35.3 µM].

Consider `O[C@@H]1CO[C@H]2[C@@H]1OC[C@@H]2O`, for which the “activity change, negative = cytotoxic” value was 1.81% [at 35.3 µM].

For the compound `O=c1[nH]ncc2ccccc12`, the “activity change, negative = cytotoxic” value was 9.53%.

With `C=C/C(C)=C/C/C=C(\C)CCC=C(C)C`, the “activity change, negative = cytotoxic” value was -4.64%.

With `CCCCCCCCN`, the “activity change, negative = cytotoxic” value was 0.24%.

As for `CC1CC(C)C(=O)C1=O` (stereo not given), the Potency was 13.8 µM (active).

As for `COC(=O)CCS`, the “activity change, negative = cytotoxic” value is 19.9%.

For `CCC(OCCCOC)OC(C)=O` (stereo not given), the “activity change, negative = cytotoxic” value is 4.15%.

`CO[C@]1(NC(=O)CSC(F)F)C(=O)N2C(C(=O)O)=C(CSc3nnnn3CCO)CO[C@H]21`: the “activity change, negative = cytotoxic” value was 17.3% [at 35.3 µM].

Regarding `CCCCCCC(C)(C)C(=O)O`, the “activity change, negative = cytotoxic” value is 3.26%.

As for `O=C1CCCCCCCCCCOCCCCO1`, the “activity change, negative = cytotoxic” value was -16.8%.

Take `CCn1cc(C(=O)O)c(=O)c2cc(F)c(N3CCNCC3)cc21`: the “activity change, negative = cytotoxic” value was 8.31% [at 35.3 µM].

With `CCOc1ccccc1O[C@H](c1ccccc1)[C@H]1CNCCO1`, the “activity change, negative = cytotoxic” value was -0.325% [at 35.3 µM].

As to `Cc1[nH]cnc1CN1CCc2c(c3ccccc3n2C)C1=O`, the “activity change, negative = cytotoxic” value was -22.6% [at 35.3 µM].

Regarding `Oc1cc2c(cc1O)[C@H]1c3ccc(O)c(O)c3OC[C@@]1(O)C2`, the “activity change, negative = cytotoxic” value is -20.5%.

Regarding `O=C(OC(=O)c1ccccc1)c1ccccc1`, the “activity change, negative = cytotoxic” value is 8.34%.

Consider `Brc1cc(Br)c(Oc2cc(Br)c(Br)cc2Br)cc1Br`, for which the “activity change, negative = cytotoxic” value is -4.64% [at 35.3 µM].

On to `CCN(CC)CCNC(=O)COc1ccc(OC)cc1`, for which the “activity change, negative = cytotoxic” value was 7.85% [at 35.3 µM].

Turning to `NNC(=O)CP(=O)(c1ccccc1)c1ccccc1`, the “activity change, negative = cytotoxic” value is -4.06% [at 35.3 µM].

On to `C=C(C)CCCC(C)CCO` (stereo not given), for which the “activity change, negative = cytotoxic” value is -15.3%.

For `O=C(O)CCC(=O)C(=O)O`, the “activity change, negative = cytotoxic” value was -1.37%.

On to `Nc1ccc(N=Nc2ccccc2)c(N)c1`, for which the Potency is 42.7 µM (active).

`CC(C)=CCC1C(=O)N(c2ccccc2)N(c2ccccc2)C1=O`: the “activity change, negative = cytotoxic” value is 9.47% [at 35.3 µM].

`COC(=O)CS`: the “activity change, negative = cytotoxic” value is 1.75%.

As for `CC(=O)OCC[N+](C)(C)C`, the “activity change, negative = cytotoxic” value was 0.325% [at 35.3 µM].

As for `NCCNCCO`, the “activity change, negative = cytotoxic” value is 21.3%.
